In PubChem BioAssay (NCATS):
Inconclusive results are not listed. A call without a number means that no potency is given here. Calls of active or inactive are those of the source. Calls come from the whole dose curve; as a rule, active = well fitted activation curve with a large enough effect; inconclusive = small, poorly fitted or top-dose-only effect; inactive = flat fitted curve, though single readings scatter.

Experiment: qHTS for Activators of Parkin Expression: LOPAC Validation Assay (NLuc Reporter) (AID 720572)
Settings: Parkin promoter NanoLuc reporter cells, luminescence; series mostly up to 46.1 µM
Excerpt: Parkin is an E3 ubiquitin ligase localized in the cytosol of cells expressed in many tissues, including brain, skeletal muscle, heart and liver tissues. One hour after stress induction by mitochondrial uncouplers (which mimic mitochondria damage by decreasing the mitochondrial inner membrane electrochemical gradient that is used to produce ATP), Parkin translocates from the cytosol to mitochondria in many cultured cell types, including neurons and HeLa cells. Administration of other mitochondrial poisons, such as Paraquat and azide in cells lacking mitochondrial DNA (mtDNA), induces Parkin translocation to mitochondria. […] It was proposed that Parkin (together with Pink1) mediates a mitochondrial quality control pathway to maintain organelle population fidelity by removing damaged mitochondria. Understanding the normal physiologic role of Parkin (and Pink1) may uncover novel treatment strategies for sporadic Parkinson's disease patients with mutation in these genes.
A cell based qHTS in 1536 well format was developed assess modulation of Parkin expression using a neuronal cell line that stably expresses a stably expresses a luminescent coincidence reporter (FLuc and NLuc reporters) behind the Parkin promoter. The LOPAC library is used to validate the assay for quantitative high-throughput screening. The data herein reports the signal from the NLuc reporter. An increase in this signal = activation of Parkin expression. For this assay , a positive control normalized signal increase corresponding to a high quality qHTS curve class in both luminescent channels is the desired outcome for this assay.
NIH Chemical Genomics Center [NCGC]
NIH Molecular Libraries Probe Centers Network [MLPCN]
Assay Submitter (PI): Richard Youle, National Institute of Neurological Disorders and Strokes (NINDS), NIH
[1] Narendra, D., et al., Parkin is recruited selectively to impaired mitochondria and promotes their autophagy. J Cell Biol, 2008. 183(5): p.
[2] Suen, D.F., et al., Parkin overexpression selects against a deleterious mtDNA mutation in heteroplasmic cybrid cells. Proc Natl Acad Sci U S A, 2010. […] 11835-40.
[3] Cheng K, Inglese J. A coincedence reporter-gene system for high-throughput screening. Nat Methods. 2012: 9(10);937
Five microliters (1,500 cells/well) of the Parkin coincidence reporter cells were seeded to 1536 well assay plates (Greiner Catalog # 789173-F) and incubated at 37 C, 5% CO2 for 24 hours. Compounds (23 nL) were pinned using the Kalypsys robotic system equipped with 1536 pin head adaptor in 7-point dose response. The assay plates were incubated for additional 24 hr at 37 C, 5% CO2 followed by a volume reduction in each well to 2 uL using an automated plate washer/aspirator. Following the volume reduction,2 uL of FLuc detection reagent and plates were incubated for 10 minutes at room temperature. The FLuc luminescence signal was obtained using the PerkinElmer ViewLux plate imager and then 2 uL of NanoLuc detection reagent was added to the plates. After another 10 minute incubation, NanoLuc signal was obtained using the PerkinElmer ViewLux plate imager as before. Data from each channel was normalized to DMSO (neutral control) and the positive control compounds (100%).
Potency is the fitted concentration of half-maximal effect.

Row | Compound | Potency
1 | CC1=C(/C=C/C(C)=C/C=C/C(C)=C/C(=O)Nc2ccc(O)cc2)C(C)(C)CCC1 | inactive
2 | CC1(C)CCC2=C(O1)c1ccccc1C(=O)C2=O | inactive
3 | CC(=O)N[C@@H](CS)C(=O)O | inactive
4 | NC(N)=Nc1nc(CSCC/C(N)=N/S(N)(=O)=O)cs1 | inactive
5 | COc1ccccc1N1CCN(CCCNc2cc(=O)n(C)c(=O)n2C)CC1 | inactive
6 | O=C1NC(=O)C(c2ccccc2)(c2ccccc2)N1 | inactive
7 | Cc1cccc(C)c1OCC(C)N (stereo unspecified) | inactive
8 | CC(C)NCC(O)COc1cccc2[nH]ccc12 (stereo unspecified) | inactive
9 | CCn1cc(C(=O)O)c(=O)c2ccc(C)nc21 | inactive
10 | Clc1ccc(Cn2c(CN3CCCC3)nc3ccccc32)cc1 | inactive
11 | CC(=O)CCCCn1c(=O)c2c(ncn2C)n(C)c1=O | inactive
12 | CCN(CC)CCNC(=O)c1ccc(N)cc1 | inactive
13 | CN(C)CCC(c1ccccc1)c1ccccn1 (stereo unspecified) | inactive
14 | CCCCCN(C)CCC(O)(P(=O)(O)O)P(=O)(O)O | inactive
15 | CCN(CC)CCOC(=O)c1ccc(N)cc1 | inactive
16 | C[N+](C)(C)CCCCCC[N+](C)(C)C | inactive

Row | Compound | Potency
17 | CC/C(=C(\c1ccccc1)c1ccc(OCCN(C)C)cc1)c1ccccc1 | inactive
18 | O=c1cc(-c2ccc(O)cc2)oc2cc(O)cc(O)c12 | 16.4 µM (active)
19 | COc1cccc(-c2cc(=O)c3ccccc3o2)c1N | inactive
20 | CCCNC(=O)NS(=O)(=O)c1ccc(Cl)cc1 | inactive
21 | Clc1ccc(C(c2ccc(Cl)cc2)n2cc[n+](CC(OCc3ccc(Cl)cc3Cl)c3ccc(Cl)cc3Cl)c2)cc1 (stereo unspecified) | inactive
22 | CCN(CC)C(=O)c1ccc(O)c(OC)c1 | inactive
23 | COC(=O)[C@@H]1[C@H]2C[C@H]3c4[nH]c5ccccc5c4CCN3C[C@@H]2CC[C@@H]1O | inactive
24 | O=C(NCCN1CCOCC1)c1ccc(Cl)cc1 | inactive
25 | CC(=O)c1ccc(S(=O)(=O)NC(=O)NC2CCCCC2)cc1 | inactive
26 | CC(=O)O[C@]1(C(C)=O)CC[C@H]2[C@@H]3C=C(Cl)C4=CC(=O)[C@@H]5C[C@@H]5[C@]4(C)[C@H]3CC[C@@]21C | inactive
27 | COc1ccc(Cc2nccc3cc(OC)c(OC)cc23)cc1OC | inactive
28 | CCN1CCC[C@H]1CNC(=O)c1cc(S(N)(=O)=O)ccc1OC | inactive
29 | NCCS | inactive
30 | O=C1NCC2(CCN(CCc3ccccc3)CC2)O1 | inactive
31 | CC(C)(C)c1ccc(C(O)CCCN2CCC(C(O)(c3ccccc3)c3ccccc3)CC2)cc1 (stereo unspecified) | inactive
